# Experimental data published in PubChem BioAssay (NCATS).
# Records with an inconclusive call do not appear. Values without a mark were called inactive. The source made the active and inactive calls. The call rests on the fitted dose curve; in most records, active means well fitted inhibition curve with a large enough effect; inconclusive means small, poorly fitted or top-dose-only effect; inactive means flat fitted curve, though single readings scatter.
# Test system: HEK293
# Assay: Cytotoxic Profiling of Annotated Libraries Using Quantitative High-Throughput Screening (AID 1296008); further: nearly all actives have a fitted effect of over 60% in size
# Settings: Five cell lines viability, CellTiter-Glo ATP luminescence, 48-72 h; max response: hits give low values
# In short: (§1)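 Cytotoxicity was measured as CellTiter-Glo ATP luminescence, read after 10 min at room temperature. Compound treatment of the cells lasted 48 or 72 hr at 37 degrees Celsius in a qHTS format.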
# On the % scale 0 is the no-effect control and ±100 the full control effect.
row,Structure (SMILES),max response
1,CC1=CC(=O)CC(C)(C)[C@@]1(O)CC[C@@H](C)O[C@@H]1O[C@H](CO)[C@@H](O)[C@H](O)[C@H]1O,-2.25%
2,Cc1cccc(S(=O)(=O)N2CCC[C@@H]2CCN2CCC(C)CC2)c1,-20.7%
3,O=[N+]([O-])c1cn2c(n1)OCC(OCc1ccc(OC(F)(F)F)cc1)C2 (stereo not drawn),-14.5%
4,O=C(O)Cc1ccc2oc(-c3ccc(NC(=O)/C=C/c4ccc(Br)cc4)c(F)c3)nc2c1,-7.74%
5,Cc1cc(O)cc(O[C@@H]2O[C@H](CO)[C@@H](O)[C@H](O)[C@H]2O)c1,0.562%

# Test system: HaCat
# Assay: as above
# Settings: Five cell lines viability, CellTiter-Glo ATP luminescence, 48-72 h; max response: hits give low values
# In short: as §1
Structure (SMILES),outcome,max response
O=C(O)C1CN(Cc2ccc(-c3nc4cc(Cc5ccccc5F)ccc4s3)c(F)c2)C1,inactive,
CC[C@]12C=CCN3CC[C@@]4(c5cc([C@@]6(C(=O)OC)C[C@H]7C[C@@H](C(C)(F)F)CN(Cc8c6[nH]c6ccccc86)C7)c(OC)cc5N(C)[C@H]4[C@@](O)(C(=O)OC)[C@@H]1OC(C)=O)[C@@H]32,inactive,
COc1nc2sc(C(=O)NC3CC3)c(N)c2c(C)c1Cl,,-34.1%
COC1CC(O[C@H]2CC[C@@]3(C)C(CCC4C3[C@H](OC(C)=O)[C@@H](OC(=O)/C=C/c3ccccc3)[C@]3(C)C(C(C)=O)CC[C@]43O)C2)OC(C)C1OC1CC(OC)C(OC2CC(OC)C(OC3OC(C)C(OC4OC(CO)C(O)C(O)C4O)C(OC)C3O)C(C)O2)C(C)O1 (stereo partly drawn),,-18.9%
CC(C)=CCC/C(C)=C/CO[C@@H]1O[C@H](CO)[C@@H](OC(=O)/C=C/c2ccc(O)cc2)[C@H](O[C@@H]2O[C@@H](C)[C@H](O)[C@@H](O)[C@H]2O)[C@H]1O,,-28.8%
COc1cc(/C=C/C(=O)O[C@H]2[C@H](O)[C@@H](CO)O[C@@]2(CO)O[C@H]2O[C@H](CO)[C@@H](O)[C@H](O)[C@H]2O)ccc1O,,-4.81%
CC1CCC2(C(=O)O)CCC3(C)C(=CCC4C5(C)CCC(O)C(C)(CO)C5CCC43C)C2C1(C)O (stereo not drawn),,1.16%
C=C1C[C@]23C[C@H]1CC[C@H]2[C@]1(C)CCC[C@@](C)(C(=O)O)[C@H]1[C@@H]3C(=O)O,,-5.4%
OCC(CO[C@@H]1O[C@H](CO)[C@@H](O)[C@H](O)[C@H]1O)c1ccc2c(c1)OCO2 (stereo partly drawn),,1.18%
C/C=C/C=C/C(=O)N1CC[C@]23c4ccccc4N[C@H]4N(C)c5cccc6c5[C@@]42CCN([C@H]6C2OC2(C)C)[C@H]13 (stereo partly drawn),,-7.02%
CC1OC(OC2C(C)OC(OC3C(OC(=O)C45CCC(C)(C)CC4C4=CCC6C7(C)CCC(OC8OC(C(=O)O)C(O)C(O)C8OC8OC(CO)C(O)C(OC9OC(C)C(O)C(O)C9O)C8O)C(C)(CO)C7CCC6(C)C4(C)CC5)OC(CO)C(O)C3O)C(O)C2O)C(O)C(O)C1O (stereo not drawn),,-14.7%
CC(C)=CC/C=C(\C)[C@H]1CC[C@]2(C)[C@@H]1[C@H](O)C[C@@H]1[C@@]3(C)CC[C@H](O)C(C)(C)[C@@H]3[C@@H](O[C@@H]3O[C@H](CO)[C@@H](O)[C@H](O)[C@H]3O)C[C@]12C,,4.08%
CC(C)=CCC(O)/C(C)=C/CO[C@@H]1O[C@H](CO)[C@@H](O)[C@H](O)[C@H]1O (stereo partly drawn),,-6.63%
OC/C=C/c1ccc(O[C@@H]2O[C@H](CO)[C@@H](O)[C@H](O)[C@H]2O)cc1,,4.35%
CC1(C)CC[C@]2(CO[C@@H]3O[C@H](CO)[C@@H](O)[C@H](O)[C@H]3O)[C@@H](O)C[C@]3(C)C(=CCC4[C@@]5(C)CC[C@H](O[C@@H]6O[C@H](CO[C@@H]7O[C@H](CO[C@@H]8OC[C@@H](O)[C@H](O)[C@H]8O)[C@@H](O)[C@H](O)[C@H]7O)[C@@H](O)[C@H](O)[C@H]6O)C(C)(C)C5CC[C@]43C)[C@@H]2C1 (stereo partly drawn),,-32.8%
CN[C@@H]1[C@H](O[C@H]2[C@H](O[C@@H]3[C@@H](O)[C@H](O)[C@@H](N=C(N)N)[C@H](O)[C@H]3N=C(N)N)O[C@@H](C)[C@]2(O)C=O)O[C@@H](CO)[C@H](O)[C@H]1O,,-17.2%
CC(C)C1=CC2C(CC[C@]2(C)O)[C@](C)(O)CC1 (stereo partly drawn),,2.33%
C[C@@H]1O[C@@H](O[C@H]2[C@H](O)[C@@H](C(=O)O)O[C@@H](O[C@H]3CC[C@@]4(C)C(CC[C@]5(C)C4CC=C4C6CC(C)(C)CC[C@]6(C(=O)O)CC[C@]45C)C3(C)C)[C@@H]2O[C@@H]2OC[C@@H](O)[C@H](O)[C@H]2O)[C@H](O)[C@H](O)[C@H]1O (stereo partly drawn),,-12.7%
